About 650 (31%) of roughly 2,100 compounds were called active. About 16% were inconclusive and are not listed. Calls follow the shape of the dose curve; as a rule, active = well fitted inhibition curve with a large enough effect; inconclusive = small, poorly fitted or top-dose-only effect; inactive = flat fitted curve, though single readings scatter. Some of the results follow. A call without a number means that no potency is given here.

The results in this text go back to PubChem BioAssay AID651812 (National Center for Advancing Translational Sciences (NCATS), 2012).
Potency is read from the fitted curve at half-maximal effect.

The experiment in a line: qHTS for inhibitors of Vif-A3G interactions: Cherry picks. Also: nearly all actives have a fitted effect of over 80% in size. The following applies: HeLa A3G-eYFP + Vif (tagged APOBEC3G with the HIV-1 protein that degrades it), 24 h; Potency: eYFP fluorescence increase; series mostly up to 36.9 µM. Summed up: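 HeLa cells stably expressing A3G-eYFP and Vif, cultured overnight then exposed to compounds at several concentrations for 24 hours at 37 C, 5% CO2; cellular yellow fluorescence (488 nm ex, 500-530 nm em) imaged on Acumen, MG132 positive control.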
In general terms: In qHTS, concentration-response curves come from the screen itself.
Turning to `CCN(CC)S(=O)(=O)c1cc([N+](=O)[O-])ccc1N=Nc1c(O)[nH]c2ccccc12`, the Potency is 20.6 µM (active).
For the compound `Cc1cc(N2CCN(C)CC2)ccc1NC(=O)c1c2c(nc3ccccc13)CCN(Cc1ccccc1)C2`, the Potency result was “inactive”.
Consider `COc1ccc(C)c(Cn2c(-c3nonc3N)nc3ccccc32)c1`, for which the Potency entry is “inactive”.
On to `CN(C)c1ccc(/C=C/c2ccnc3cc(Cl)ccc23)cc1`, for which the Potency was 13 µM (active).
As for `Cc1cc(C)c(/C=C2\C(=O)Nc3ccccc32)[nH]1`, the figure is 18.4 µM (active); as for `N#C/C(=C/c1ccc(N2CCOCC2)o1)C(=O)NC1CCCCC1`, 18.4 µM (active); as for `COc1ccc(N=Cc2c(O)n(-c3cccc(C)n3)c(=O)c3ccccc23)c(OC)c1`, 13 µM (active).
Regarding `Cc1c(-c2nnc(SCC(=O)Nc3ccccc3F)o2)nnn1-c1ccc(F)cc1`, the Potency is 23.1 µM (active).
The figure for `CN(C)c1ccc(/C=C2\SC(N3CCCCC3)=NC2=O)cc1` is 23.1 µM (active); for `COc1ccc(-c2[nH]ncc2N=Nc2ccccc2)cc1` it is “inactive”; for `CCOC(=O)c1cnc(-n2nc(C)cc2C)nc1NNc1nc(-c2ccccc2)cc(-c2ccccc2)n1` it is “inactive”.
On to `Cn1cccc1/C=C1\SC(=Nc2cccc(O)c2)NC1=O`, for which the Potency entry is “inactive”.
With `COc1ccc(-c2cc(C(F)F)n3ncc(C(=O)N4CCc5ccccc54)c3n2)cc1`, the Potency entry is “inactive”.
Regarding `COc1ccc(NC(=O)c2sc3nc(-c4cccnc4)ccc3c2N)cc1OC`, the Potency is 3.66 µM (active).
With `COc1ccc2nc3sc(C(=O)Nc4cc(Cl)c(OC)cc4OC)cc3cc2c1`, the Potency entry was “inactive”.
For the compound `CC1(C(=O)NCc2cccs2)Cc2c(-c3ccc(C(N)=O)cc3)ccnc2O1` (stereo unspecified), the Potency result was “inactive”.
As to `Cc1[nH]c2ccccc2c1/C=C/C(=O)c1ccccc1`, the Potency is 23.1 µM (active).
As for `COc1ccccc1-c1nnc2sc(-c3cc4ccccc4o3)nn12`, the entry is “inactive”; as for `CCOc1ccccc1C(=O)Nc1ccsc1C(=O)OC`, “inactive”; as for `CC1CCCCC1NC(=O)/C(C#N)=C/C=C/c1ccccc1[N+](=O)[O-]` (stereo unspecified), “inactive”.
The figure for `CC(=O)Nc1sc(/C(C#N)=C/c2ccc(Cl)c(Cl)c2)nc1-c1ccc(C)cc1` is 5.8 µM (active).
As for `Cc1cc(-c2ccccc2)c2c3c(c(-c4ccccc4)n2n1)c(=O)n(C)c(=O)n3C`, the Potency was 18.4 µM (active).
`O=C1[C@@H]2[C@@H](CN3CN(c4ccccc4)N=C(c4ccccc4)[C@@]23c2ccccc2)C(=O)N1c1ccccc1`: the Potency entry was “inactive”.
The entry for `O=C(O)CSc1c2ccccc2cc2ccccc12` is “inactive”; for `CC(C)CC(=O)NC(=S)N(Cc1ccccc1)Cc1ccccc1` it is “inactive”.
As for `Cc1ccccc1-n1c(/C=C/c2c(C)n(C)c3ccccc23)nc2ccccc2c1=O`, the Potency was 8.2 µM (active).
The figure for `CN(C)c1ccc(C=Cc2nccc3ccccc23)cc1` is 17.7 µM (active); for `COC(=O)CCC(=O)NC(=S)Nc1sc(C)c(C)c1C(N)=O` it is “inactive”; for `O=C(O)c1ccccc1/C=N/Nc1ccc(S(=O)(=O)N2CCOCC2)cc1[N+](=O)[O-]` it is “inactive”.
Turning to `Cc1cc2nc(SCCOC(=O)Nc3cccc(Cl)c3)nc(C)c2cc1C`, the Potency entry is “inactive”.
For `O=C(C(=Cc1ccccc1)CN1CCCCC1)c1ccccc1`, the Potency result is “inactive”.
As for `OCCCn1c(C2CCCN2c2nc(-c3ccc(Cl)cc3)cs2)nc2cc(Cl)c(Cl)cc21` (stereo unspecified), the Potency entry is “inactive”.
For `O=C(Nc1nc(NC(=O)c2ccco2)n(-c2ccccc2)n1)c1ccccc1`, the Potency result is “inactive”.
For the compound `O=C(Cn1nc2c(cc1=O)CCCC2)NCc1ccc(Cl)cc1`, the Potency result is “inactive”.
Consider `CCOc1ccc(NC(=O)/C(C#N)=C/c2ccc(N3CCCC3)c(C)c2)cc1`, for which the Potency is 6.51 µM (active).
Regarding `Cc1cc(NC(=O)/C(C#N)=C/c2ccc(-c3ccc(SC(F)F)cc3)o2)n(-c2ccccc2)n1`, the Potency was 10.3 µM (active).
The entry for `CCOc1cc(-c2nnc(SCC(=O)NCc3ccccc3)nc2-c2ccc(OC)c(OCC)c2)ccc1OC` is “inactive”.
The entry for `Cc1cc(C)cc(NC2=NC3(CCCCC3)N=C(N)N2)c1` is “inactive”; for `O=C(NN(c1ccccc1)c1ccccc1)c1ccc([N+](=O)[O-])o1` it is “inactive”; for `Oc1cccc(Nc2nc(O)c(/C=C3\C=Nc4ccccc43)s2)c1` it is 23.1 µM (active).
As for `O=C(Nc1cc(F)cc(F)c1)c1ccc(NCCc2ccccc2)c([N+](=O)[O-])c1`, the Potency is 14.6 µM (active).
For the compound `O=C(O)c1ccc(NS(=O)(=O)c2cccc(C(=O)Nc3ccccc3[N+](=O)[O-])c2)cc1`, the Potency result was “inactive”.
On to `O=C(N/N=C/c1ccc([N+](=O)[O-])o1)c1cc(-c2ccc(-c3ccccc3)cc2)nc2ccccc12`, for which the Potency result is “inactive”.
The entry for `COc1ccc(-n2cc3c(-c4cccc(Br)c4)nnc(C)c3n2)cc1` is “inactive”; for `O=[N+]([O-])c1ccc(C2=NN(c3ccccc3)C(c3ccco3)C2)cc1` (stereo unspecified) it is 1.25 µM (active); for `O=C(c1[nH]c(C(F)(F)F)nc1-c1ccccc1)N1CCN(c2ccccc2)CC1` it is “inactive”.
For `O=C(Oc1ccc(Cl)c2cccnc12)c1ccco1`, the Potency entry was “inactive”.
Turning to `Cc1ccc(N2C(=O)[C@@H]3[C@H](C2=O)[C@H]2C=C(C(=O)c4ccccc4)C=CN2[C@@H]3C(=O)c2ccc(Cl)cc2)cc1`, the Potency entry was “inactive”.
As for `COc1ccc(C2=NOC(C(=O)NCc3cccs3)C2)cc1OC` (stereo unspecified), the entry is “inactive”; as for `COc1ccc(COc2cc(-c3cccc(OC)c3)nc3ccc(NC(=O)c4ccc(OC)cc4)cc23)cc1`, “inactive”.
As to `O=C1c2ccccc2-c2onc3c(N4CCN(C5CCCCC5)CC4)cc(NCCO)c1c23`, the Potency was 4.61 µM (active).
Take `O=c1c2ccccc2nc(/C=C/c2ccc([N+](=O)[O-])o2)n1CCCO`: the Potency is 18.4 µM (active).
For `CCN(CC)c1ccc2cc(-c3nc4sc5c(c4c(=O)[nH]3)CCC(C(C)(C)C)C5)c(=O)oc2c1` (stereo unspecified), the Potency entry was “inactive”.
On to `Cc1ccc2[nH]c(C)c(/C=C/c3cc[n+](C)cc3)c2c1`, for which the Potency was 1.77 µM (active).
`Cc1cc(C(=O)N/N=C/c2ccc3c(c2)OCO3)c2ccccc2n1`: the Potency result is “inactive”.
As for `C=C1C(=O)O[C@@H]2[C@H]1[C@@H](OC(=O)/C(C)=C/C)C/C(C)=C\C(=O)/C=C(\C)[C@@H]2O`, the entry is “inactive”; as for `CC(=O)Nc1ccc(S(=O)(=O)N2c3ccccc3C(C)=CC2(C)C)cc1`, “inactive”; as for `COc1ccc(NC(=O)C2Cc3c(-c4cccc(C(C)=O)c4)ccnc3O2)cn1` (stereo unspecified), “inactive”.
As for `CCC(=O)Nc1nonc1-c1nc2ccccc2n1Cc1ccccc1`, the Potency result was “inactive”.
In the case of `CCOc1ccc(/C=N/NC(=O)c2cc3c(OC)cc(OC)c(OC)c3[nH]2)cc1`, the Potency entry is “inactive”.
The figure for `CN1/C(=C\C=C(/C#N)C(=O)Nc2ccc(Cl)cc2)C(C)(C)c2ccccc21` is 4.98 µM (active).
